In PubChem BioAssay (NCI):
About 79,000 compounds went through this panel and 15% of them were active in at least one assay; those are over-represented in the sample as a whole. Values without a mark were called inactive. Active and inactive are the calls of the source. No stated cut-off is given here; in the data, active means growth inhibition above about 70%; inactive means the rest.

assay: NCI Yeast Anticancer Drug Screen. Data for the rad50 strain (AID 155);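 further: 0% = growth of vehicle-only cultures of the same strain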; details: S. cerevisiae rad50 strain growth inhibition; at 50.0 µM; hits give high values
Method in brief: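 A DNA repair-deficient yeast mutant serves as the test organism; compound-induced growth inhibition is calculated against vehicle-treated cells.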

Compound | growth inhibition
Cc1cc(Cl)nc2ccc(Cc3ccc(Cl)cc3)cc12 | 16.7%
Cc1cccc2c(CC(N)C(=O)O)c[nH]c12 (centres undefined) | 3.25%
N#Cc1cc2c3ccccc3ncc2c2ccccc12 | 0.95%
C/C=N\n1c(C)c(C#N)c(C#N)c1N | 8.6%
CC(=O)CC1CCc2ccc3ccccc3c2C1c1cccc2ccccc12 (centres undefined) | 2.35%
Cc1ccc(/C=C/C(=O)C(C)(C)CN2CCCCC2)cc1 | 35.6%
COC(=O)c1c2c(cc3c1CC1(C3)Cc3cc4c(c(C(C)=O)c3C1)CCC4)C=CC2 (centres undefined) | 0.15%
NC(=O)CNc1ccc(CC2CCOC2=O)cc1 (centres undefined) | -7.45%
C/C(=N/O)C1CC(C)([N+](=O)[O-])CCC1(C)O (centres undefined) | -8.15%
CC(NC(=O)Nc1ccccc1Cl)c1ccccc1 (centres undefined) | -2.05%
CCCCS(=O)(=O)C[N+](C)(CC)CC | 34.1%
O=C(NC(=O)c1ccc(Cl)c(Cl)c1)Nc1ccc(Cl)cc1 | -1.45%
CC1=NC(C(=O)O)C(C)(C)S1 (centres undefined) | 2.6%
CC(=O)c1ccc(N=Nc2ccc3nonc3c2N)cc1 | -22.5%
Cc1c(C(=N)N)oc2ccccc12 | 6.3%
CCCCCC(=O)Oc1c(C(C)CC)cc([N+](=O)[O-])cc1[N+](=O)[O-] (centres undefined) | 97.5% (active)
CC(Oc1ccccc1)C(=O)NNC(=O)OC(C)(C)C (centres undefined) | -0.3%
O=C(O)C(c1ccccc1)C(O)C1CCCCC1 (centres undefined) | 0.8%
CCC1CCCCC1O (centres undefined) | 1.6%
CCCCCCSc1nc2c([nH]1)c(=O)n(C)c(=S)n2C | 2.5%
COc1ccc(N2C(=O)C(C)SC23C(=O)Nc2ccccc23)cc1 (centres undefined) | 13.6%
O=c1c2c(oc3cc(OCC4CO4)ccc13)CCC2 (centres undefined) | -0.4%
CNC(=S)NNc1ncnc2c1ncn2-c1ccc(C)cc1 | -30.4%
CCc1cccc(C)c1N1C(=O)C(=O)C(c2nc3ccccc3o2)C(=O)C1=O | 33.8%

assay: NCI Yeast Anticancer Drug Screen. Data for the mec2-1 strain (AID 157); details: S. cerevisiae mec2-1 strain, at 50.0 µM, hits give high values
Method in brief: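 mec2-1 yeast strain, carrying an alteration in DNA damage repair or cell cycle control, was exposed to compounds; growth inhibition was measured relative to vehicle-treated controls.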

Compound | growth inhibition
COc1ccc(NC(=S)NNC(=O)c2nsc3ccccc23)cc1 | 9.85%
COc1ccc(CC2OCCC3c4ccccc4NC23)cc1OC (centres undefined) | -3.5%
C/C=N\N1C(=O)c2ccccc2C1=O | 13.7%
CC(C)=CC1C(C(=O)Oc2c(Cl)c(Cl)c(Cl)c(Cl)c2Cl)C1(C)C (centres undefined) | 6.5%
O=[N+]([O-])c1c(Cl)cc(Cl)c([N+](=O)[O-])c1-c1ccccc1 | 9.1%
Cc1cccc(Nc2nnc(Nc3cccc(C)n3)c3ccccc23)n1 | -4.5%
C/C(CC(=O)c1ccccc1)=C1\C(=O)NN(c2ccccc2)C1=O | 47.5%
O=C(/C=C/CC(O)(c1ccccc1)c1ccccc1)Nc1ccccc1Cl | -25.9%
COc1ccc(C(=O)c2ccc(C)c3c(C)cccc23)cc1 | -9.55%
O=C1NC(=O)N2CCCOC2C1c1ccccc1 (centres undefined) | -5.5%
O=C1OC2(CC1n1cnc3ccccc3c1=O)C(=O)Nc1ccccc12 (centres undefined) | -21.2%
COc1cc(OC)c(OC)cc1/C=N/N=C(\N)NO | 0.5%
CN(C)CCCN(c1nc2cc(Cl)ccc2o1)c1nc2cc(Cl)ccc2o1 | 17.1%
COC(=O)C(C#N)(CCc1ccc([N+](=O)[O-])cc1)CCc1ccc([N+](=O)[O-])cc1 | -4.25%
Cc1ccc(S(=O)(=O)Nc2ccccc2-c2nc3ccc([N+](=O)[O-])cc3c(=O)o2)cc1 | 36.2%
CC(=O)Oc1ccc(C(C)C)cc1 | -30.9%
Cc1cc(Cl)nc2ccc(Cc3ccc(Cl)cc3)cc12 | -2.65%
Cc1cccc2c(CC(N)C(=O)O)c[nH]c12 (centres undefined) | -19.9%
N#Cc1cc2c3ccccc3ncc2c2ccccc12 | 16.4%
C/C=N\n1c(C)c(C#N)c(C#N)c1N | 10.2%

Compound | growth inhibition
CC(=O)CC1CCc2ccc3ccccc3c2C1c1cccc2ccccc12 (centres undefined) | 8.2%
Cc1ccc(/C=C/C(=O)C(C)(C)CN2CCCCC2)cc1 | -9.05%
COC(=O)c1c2c(cc3c1CC1(C3)Cc3cc4c(c(C(C)=O)c3C1)CCC4)C=CC2 (centres undefined) | -12.3%
NC(=O)CNc1ccc(CC2CCOC2=O)cc1 (centres undefined) | -18.9%
C/C(=N/O)C1CC(C)([N+](=O)[O-])CCC1(C)O (centres undefined) | -13.6%
CC(NC(=O)Nc1ccccc1Cl)c1ccccc1 (centres undefined) | 17.6%
CCCCS(=O)(=O)C[N+](C)(CC)CC | -0.7%
O=C(NC(=O)c1ccc(Cl)c(Cl)c1)Nc1ccc(Cl)cc1 | -13.8%
CC1=NC(C(=O)O)C(C)(C)S1 (centres undefined) | -8.3%
CC(=O)c1ccc(N=Nc2ccc3nonc3c2N)cc1 | -4.35%
Cc1c(C(=N)N)oc2ccccc12 | 0.05%
CCCCCC(=O)Oc1c(C(C)CC)cc([N+](=O)[O-])cc1[N+](=O)[O-] (centres undefined) | 97% (active)
CC(Oc1ccccc1)C(=O)NNC(=O)OC(C)(C)C (centres undefined) | -21.9%
O=C(O)C(c1ccccc1)C(O)C1CCCCC1 (centres undefined) | -1.75%
CCC1CCCCC1O (centres undefined) | -7%
CCCCCCSc1nc2c([nH]1)c(=O)n(C)c(=S)n2C | -3.1%
COc1ccc(N2C(=O)C(C)SC23C(=O)Nc2ccccc23)cc1 (centres undefined) | 20.4%
O=c1c2c(oc3cc(OCC4CO4)ccc13)CCC2 (centres undefined) | -7.7%
CNC(=S)NNc1ncnc2c1ncn2-c1ccc(C)cc1 | 6.3%
CCc1cccc(C)c1N1C(=O)C(=O)C(c2nc3ccccc3o2)C(=O)C1=O | 17.9%
